Laboratory results reported in PubChem BioAssay AID612 (The Scripps Research Institute Molecular Screening Center, 2007).
Screen size: about 62,000 compounds; about 420 (0.68%) were called active. The full list was thinned out, with actives kept by preference. Values without a mark were called inactive.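 Rule for the calls: active = inhibition above the mean of all tested compounds plus 3 SD (cut at about 43% in these data); inactive = the rest.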

biological target: 5-hydroxytryptamine receptor 1A (Homo sapiens) (UniProt P08908); test: blockade of serotonin HTR1A receptor – cell-based, CHO, Ga15 NFAT-bla reporter, primary screen (AID 612); details: CHO 5-HT1a Ga15 NFAT-bla reporter, antagonist mode; at 10 µM; stronger effect = higher value;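 note: receptor stimulated by 5-CT agonist at 100 nM near EC80; beta-lactamase reporter measured by ratiometric fluorescence of a cleavable substrate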
Sequence (P08908 whole entry, looked up): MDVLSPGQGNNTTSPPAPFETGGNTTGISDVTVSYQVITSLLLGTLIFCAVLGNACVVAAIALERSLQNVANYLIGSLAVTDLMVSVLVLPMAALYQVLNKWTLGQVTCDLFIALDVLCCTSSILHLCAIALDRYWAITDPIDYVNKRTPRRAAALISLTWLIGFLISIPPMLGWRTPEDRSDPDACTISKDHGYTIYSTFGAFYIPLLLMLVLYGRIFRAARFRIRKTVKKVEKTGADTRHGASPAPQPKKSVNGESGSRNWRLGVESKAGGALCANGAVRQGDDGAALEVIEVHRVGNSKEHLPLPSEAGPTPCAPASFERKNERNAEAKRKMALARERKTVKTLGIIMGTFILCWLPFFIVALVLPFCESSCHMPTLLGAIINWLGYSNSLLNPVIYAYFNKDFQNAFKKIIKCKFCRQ

Row | SMILES | inhibition
1 | Nc1ccc(-c2nnc(-c3ccc(-c4ccccc4)cc3)o2)cc1 | 62.6% (active)
2 | Cc1cccc2nc(CNc3ccc(F)cc3)cn12 | -11.2%
3 | O=C(OCC(O)C(O)COC(=O)c1ccccc1)c1ccccc1 (stereo not given) | -11.9%
4 | CN1CCN(CC(=O)C23CC4CC(CC(C4)C2)C3)CC1 | 4.4%
5 | Cc1ccc(C(=O)NC2CCN(C(=O)N3CCOCC3)CC2)cc1 | -11.8%
6 | O=C(O)CCN1C(=O)CC2(CCCCC2)C1=O | 6.3%
7 | CC(=O)c1sc2nc(SCC(=O)N3CCCCC3)[nH]c(=O)c2c1C | -6.6%
8 | CCn1c(=O)cc(OCC(=O)NCCCN2CCN(c3cccc(Cl)c3)CC2)c2ccccc21 | 50.4% (active)
9 | CCCC(=O)Nc1c(O)c2ccccc2[nH]c1=O | 0.3%
10 | COc1ccccc1-n1nnnc1S(=O)(=O)Cc1ccc(Cl)cc1 | 82.7% (active)
11 | CCOC(=O)c1ccc(NC(=O)CSc2ncccn2)cc1 | -16.8%
12 | COc1nc(NCc2ccc(Cl)cc2)nc(OC)n1 | -1.3%
13 | CCC1C(C#N)=C(SC)NC2=C1C(=O)CC(C)(C)C2 (stereo not given) | 0.2%
14 | COc1ccc(N2C(=O)C3CCCN3C2c2cccs2)cc1 (stereo not given) | 19.9%
15 | O=C(CCn1c(=O)[nH]c2ccccc2c1=O)NCCCN1CCN(c2cccc(Cl)c2)CC1 | 37.1%
16 | CCCc1nc(SCC(=O)Nc2ccccc2OC)c2c(=O)n(C)c(=O)n(C)c2n1 | 10.8%
17 | CC(C)CCNC(=O)CN(C(=O)Cn1nnc(-c2ccc(F)cc2)n1)C1CCCC1 | 9.5%
18 | Cn1nc(-c2ccc(N3CCOCC3)c(NC(=O)c3ccccc3)c2)c2ccccc2c1=O | 26.6%
19 | COc1cc2c(cc1OC)C(c1ccc(C)o1)CC(=O)N2 (stereo not given) | 30.2%
20 | O=C(CCc1ccccc1)Nc1cccc(-c2nnc(-c3ccco3)o2)c1 | 10%
21 | CCn1c(SCC(=O)Nc2nccs2)nnc1-c1ccncc1 | -5%
22 | O=C(c1cc(-c2cccc(O)c2)on1)N1CCc2ccccc2C1 | -4.3%
23 | CC1CCCC(C)N1CCCNC(=O)c1cc2c(=O)n(C)c3ccccc3c2n1C (stereo not given) | 1.7%
24 | CCOc1cc(/C=N/n2cnnc2)c(Br)cc1O | -8.1%
25 | Cc1ccc(-c2noc(CCC(=O)Nc3ccccc3N3CCN(C)CC3)n2)cc1 | 5.2%

Row | SMILES | inhibition
26 | COc1ccc(CCN(C)C(=O)C2CCCN(Cc3ccc(OC)c(OC)c3)C2)cc1OC (stereo not given) | 14.7%
27 | O=S(=O)(c1ccc(Sc2nnc3ccccn23)nc1)N1CCOCC1 | -7.8%
28 | COc1cc(Cl)c(S(=O)(=O)n2cnc(C)c2)cc1Cl | -7.5%
29 | c1ccc(-n2ncc3c2ncn2c(C4CCCCC4)nnc32)cc1 | -3.1%
30 | Clc1ccc(C=NC23CN4CN(CN(C4)C2)C3)cc1 | -6.9%
31 | Cc1cc2c(=O)n(C)c(SCC(=O)c3cc4ccccc4o3)nc2s1 | -6.7%
32 | Cc1noc(C)c1S(=O)(=O)N1CCCC(C(=O)Nc2nccs2)C1 (stereo not given) | -3.8%
33 | CN(CCCNC(=O)CN1C(=O)CC(C)(C)S(=O)(=O)c2ccccc21)C1CCCCC1 | -7.9%
34 | O=C(CN1CCOc2ccccc21)N1CCC(Cc2ccccc2)CC1 | 4.5%
35 | COc1ccccc1-n1cnc2cc(C(=O)NCC3CCCO3)ccc21 (stereo not given) | 10.8%
36 | Cc1ccc(CNC(=O)CCCNC(=O)c2ccc(Cl)cc2)n1C | -4.8%
37 | CC1=C(C(=O)OC2CCCCC2)C(c2cccnc2)n2ncnc2N1 (stereo not given) | -5%
38 | CN(C)/C=C1\C=C(c2ccccc2)OC1=O | -8.2%
39 | C=CCNc1nnc(C)c2ccccc12 | 0.9%
40 | Nc1nonc1-c1nc2ccccc2n1Cc1ccc(F)cc1 | 48% (active)
41 | CCOC(=O)CSc1nc2c(sc(=S)n2CCc2ccccc2)c(=O)n1Cc1ccco1 | 58.2% (active)
42 | O=C1c2cccnc2C(=O)N1Cc1cccs1 | -0.8%
43 | O=C(C1=C(O)C(=O)N(c2ncccn2)C1c1cccs1)c1ccco1 (stereo not given) | 11.8%
44 | CCOc1ccc(N(CC(=O)NCc2ccc(OC)cc2)S(=O)(=O)c2c(C)noc2C)cc1 | 3.7%
45 | Cc1ccccc1Nc1nc(N)nc(CN2CCN(c3ccccn3)CC2)n1 | 2%
46 | O=C(Nc1nnc(-c2ccc(Cl)cc2)o1)c1ccccc1Br | 8.9%
47 | Cc1ccc(C2(c3ccc(C)cc3)NC(=O)N(Cc3c(C)noc3C)C2=O)cc1 | 1.9%
48 | Cc1ccc(C(=O)Nc2nnc(-c3cccs3)s2)cc1C | -13.8%
49 | COC(=O)c1ccc(CSc2nncn2C)cc1 | -0.1%
50 | O=C(CN1CCOCC1)Nc1c(-c2ccccc2)c2cc(Br)ccc2[nH]c1=O | -10.8%

Row | SMILES | inhibition
51 | COc1ccccc1-c1nc(C(F)(F)F)c(OC)o1 | 3.7%
52 | COc1ccc(-c2nnco2)cc1OC | 2%
53 | O=C(Nn1cc(C(=O)N2CCN(c3ccccc3F)CC2)c2ccccc2c1=O)c1cnccn1 | 0.3%
54 | CN1CCN(S(=O)(=O)c2ccc(NC(=O)C3CCCO3)cc2)CC1 (stereo not given) | -0.1%
55 | CCOc1cc(CN2CCN(C(=O)CC(C)C)CC2)ccc1OC | -2.9%
56 | CCOc1ccc(Cn2nnc(C(=O)NCc3ccccc3)c2N)cc1 | 10.3%
57 | COc1ccccc1NC(=O)CSc1nc2sc(C)c(C)c2c(=O)n1Cc1ccco1 | 19.2%
58 | C=CCSc1nnc(Cn2c(=O)sc3ccccc32)n1C | -0.5%
59 | O=C(O)CC(Cn1cnnn1)c1ccccc1 (stereo not given) | 0.4%
60 | COc1ccc(NC(C)=O)cc1NC(=O)CN1CCN(c2ccccn2)CC1 | -0.2%
61 | Cc1ccc(S(=O)(=O)N2CCOCC2)cc1C(=O)NCc1ccc(F)cc1 | 3.3%
62 | CCN(Cc1ccccc1)C(=O)CSc1nc(C)cc2c1C(=O)OC2 | -9%
63 | C/C(=C\C(=O)c1ccc(Br)cc1)N1CCCCC1 | 0.5%
64 | O=S(=O)(Nc1nccs1)c1ccc2c(c1)OCCO2 | -0.3%
65 | CC(C)NS(=O)(=O)c1ccc(CCC(=O)N2CCOCC2)cc1 | -10.5%
66 | COc1ccc(N2CCN(C3CC(=O)N(c4ccc5c(c4)OCCO5)C3=O)CC2)cc1 (stereo not given) | -12.3%
67 | COc1ccc(O)c(C=Nc2cc(C)on2)c1 | 4.6%
68 | CN(CCC#N)c1ncnc2scc(-c3ccccc3)c12 | 11.5%
69 | CC(=NC1CCN(Cc2ccccc2)CC1)c1c(O)[nH]c(=O)[nH]c1=O | -6.7%
70 | CCOc1ccc2[nH]c(=O)c(C(c3nnnn3CCOC)N3CCOCC3)cc2c1 (stereo not given) | -1.9%
71 | CCOCCCN1C(=O)CN(C2CCCCC2)C(=O)C1c1ccc(OCC)c(OC)c1 (stereo not given) | 4.5%
72 | Fc1ccc2nc(Nc3nc4c(s3)CCCC4)sc2c1 | 16.8%
73 | Nc1nonc1-c1nc2ccccc2n1CCC(=O)O | -21.2%
74 | COCCn1nnnc1C(c1cc2ccc(OC)cc2[nH]c1=O)N1CCc2ccccc2C1 (stereo not given) | 1.8%
75 | CC1CCN(c2oc(-c3ccccc3F)nc2C#N)CC1 | 13.1%

Row | SMILES | inhibition
76 | Cc1ccc(N2C(=O)c3ccccc3C2(O)c2ncc[nH]2)cc1 (stereo not given) | 3.5%
77 | CCOC(=O)c1cnc(-n2nc(C)cc2C)nc1Nc1cccc(C(C)=O)c1 | 12.1%
78 | CC(=O)c1c(N)n(C)c(=O)n(C)c1=O | 1.2%
79 | CC(C)Cc1cc(C(=O)Nc2cc(Br)ccc2O)no1 | 17.4%
80 | O=c1cc(CSc2ccc(Cl)cc2)nc(N2CCOCC2)[nH]1 | -13.7%
81 | O=C(Nc1cc(C(F)(F)F)ccc1Cl)c1cc(C2CC2)on1 | 2.5%
82 | N#CC1=C(N)C(C#N)(C#N)[C@H](c2ccsc2)[C@H]2COCC=C12 | -8.8%
83 | CCOc1ccccc1C1NC(=O)NC(C)=C1C(=O)OCc1ccco1 (stereo not given) | -4.6%
84 | COc1ccc(C(C(O)C(=O)c2c[nH]c3ccccc23)N2CCN(c3ccccc3)CC2)cc1 (stereo not given) | 43.9% (active)
85 | COC(=O)c1ccc(NC(=O)CSc2nnc(Cc3cccn3C)n2-c2ccc(F)cc2)cc1 | 3.3%
86 | Cc1ccc(-c2noc(CN3CCN(Cc4ccccc4)CC3)n2)cc1 | -3.3%
87 | CC1CSc2nnc(CCc3ccccc3)n21 (stereo not given) | 5.7%
88 | Cc1cc(C(=O)Nc2c(C)n(C)n(-c3ccccc3)c2=O)cs1 | 5.4%
89 | CCN1CCN(Cc2c(O)ccc3c(=O)c(-c4ccc(OC)c(OC)c4)c(C(F)(F)F)oc23)CC1 | 4.3%
90 | O=C(Cn1cnc2c(nnn2Cc2ccc(F)cc2)c1=O)NCc1ccc2c(c1)OCO2 | 2%
91 | CC12CN(Cc3ccccc3)CC(C)(CN(Cc3ccccc3)C1)C2=NO | 50.1% (active)
92 | O=C(NCCN1CCOCC1)c1ccc2c(c1)ncn2C1CCCC1 | -8%
93 | CCCOc1ccccc1C1CC(=O)Nc2cc3c(cc21)OCO3 (stereo not given) | 54.2% (active)
94 | O=C(CSc1nnc2ccccn12)c1ccccc1 | 3.3%
95 | O=C(/C(=N\O)n1cncn1)c1ccc(Br)cc1Br | -1.8%
96 | CCN(CC)S(=O)(=O)c1cccc(C(=O)Nc2ccccc2)c1 | 16.2%
97 | COc1ccc(CNC(=O)C2CCN(S(=O)(=O)N3CCOCC3)CC2)cc1 | 5.7%
98 | CSc1cccc(NC(=O)CSc2ccccc2)c1 | -10.6%
99 | COc1ccc(C(=O)N2CCC(C(=O)Nc3cccc(C)c3)CC2)cc1OC | -2.1%
100 | CC1Cc2ccccc2N1C(=O)CSc1nnc(-c2ccc(S(=O)(=O)N3CCCCC3)cc2)o1 (stereo not given) | 1.4%
